# Only some compounds are listed: those with a hit (about 3.8% of all), similar ones and a draw of the others.
# Yeast superoxide = lowers age-related superoxide in aged yeast cells; S. cerevisiae aged cells, superoxide DHE fluorescence; stronger effect = lower value; superoxide response (% of plate mean), % at 10 µM; 330,000 tested, 0.18% active; AID 2690;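 active means superoxide response under a set limit, about three screen SD below normal, cut at about 65% in these data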;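 further: yeast aged for seven days with compound at 30 °C before DHE staining; 100% = average MFI of all compound-treated wells on the plate with controls excluded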
# Cardio protect = myocardial damage modulation in H9c2 cells. H9c2 cardiomyocytes, H2O2 injury protection, ATPLite, 2 h. protection from H2O2 cell death, % at 20 µM. 360,000 tested, 0.63% active. AID 588492;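 active means compounds giving at least 50% protection of heart cells from peroxide-induced death in the single-dose screen, raw or plate-pattern-corrected value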;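 further: 0% = DMSO wells with peroxide and 100% = DMSO wells without peroxide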
# SUMO Mot1 rescue = blocks SUMOylation pathway, rescuing yeast Mot1-301 growth. S. cerevisiae Mot1-301 growth rescue, ATP luminescence, 38.5C; percent above DMSO median, 100 means doubled. growth rescue, % at 18.8 µM. 320,000 tested, 1% active. AID 2716;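 active means every valid replicate shows activation above 250% relative to neutral control wells; inactive means the rest, any valid replicate at or below 250%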;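 further: OY570 slx delta 5 strain wells were the positive control but not used for scaling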
# aDG glyco act = alpha-DG glycosylation activation | Pro5-aDG cells, alpha-DG glycosylation AlphaScreen (IIH6); 0% Pro5, 100% B10-LARGE cell signal | activation, % at 10 µM | 360,000 tested, 0.22% active | AID 624168;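 active means activation of at least 8% versus controls, or a plate z-score of at least 8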;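 further: Pro5 are CHO cells carrying HIG-tagged alpha-DG that lacks glycosylation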
# MPTP block = inhibitors of mitochondrial permeability transition pore; isolated mouse mitochondria, Ca2+ swelling absorbance, 30 min; inhibition, % at 10 µM; 360,000 tested, 1.4% active; AID 602449;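 active means inhibition of 50% or more, scaled per plate between neutral and stimulator controls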;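 further: 0% = DMSO wells given calcium and 100% = 1 mM EGTA wells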
# FAS TE block = FAS thioesterase (human) inhibition | 360,000 tested, 0.67% active | P49327 | inhibition, % at 15 µM | recombinant FAS-TE, OMFH fluorogenic substrate, fluorescence endpoint;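 active means compounds whose normalised, plate-corrected inhibition of enzyme fluorescence in the single-dose primary screen is 50% or more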;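 further: 0% = DMSO with enzyme and 100% = substrate without enzyme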
# Superoxide pick = yeast aging superoxide inhibition, cherry pick confirmation. shares compounds with Yeast superoxide. S. cerevisiae aging, superoxide DHE fluorescence; stronger effect = lower value. superoxide response (% of plate), % at 10 µM. 850 tested, 1% active;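 active means superoxide signal below 65% of the plate average of sample wells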;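 further: cells aged with compound for 7 days at 30 degrees C before staining; 100% equals mean DHE fluorescence of all compound wells on the plate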
# DHE fluor count = compound alters DHE oxidation or fluorescence in yeast | shares compounds with Yeast superoxide | S. cerevisiae BY4741, flow cytometry; stronger effect = lower value | fluorescence response, % at 10 µM | 850 tested, under 10 active | AID 435000;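 active means fluorescence response below 15%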;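 further: percent of the mean fluorescence averaged over all compound wells on the plate; lower means stronger quenching of DHE signal or ROS scavenging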
# * marks the source's active call; other numbers are inactive results; x = not tested or not shown.
SMILES,Yeast superoxide,Cardio protect,SUMO Mot1 rescue,aDG glyco act,MPTP block,FAS TE block,Superoxide pick,DHE fluor count
CCc1ccc(NC(=O)C(=O)NCCN2CCN(S(=O)(=O)c3ccccc3)CC2)cc1,98.7,-4.7,0.0,0.1,-0.7,-6.2,x,x
Cc1c(C(=O)NCCC#N)sc(=O)n1Cc1ccccc1F,x,-1.2,x,0.1,-4.1,0.1,x,x
Cc1ccc(CNC(=O)Cn2nnc(C(=O)Nc3cc(C)ccc3C)c2N)cc1,57.2*,-9.8,1.3,0.5,-0.5,-3.5,98.6,105.1
Cc1ccc(NS(=O)(=O)c2cc(Br)cnc2N)c(Cl)c1,91.0,-2.7,70.2,-0.1,6.3,-0.6,x,x
CC(=O)Nc1ccc(S(=O)(=O)N2CCCC2)cc1,101.0,-2.1,15.4,-0.2,-0.4,-6.9,98.4,114.6
COc1ccccc1Oc1ccc2c(c1)C(=O)N(CC(=O)O)C2=O,40.1*,2.3,16.7,-0.1,-1.4,-8.0,102.1,91.1
CCN1CCc2nc(N)sc2C1,65.3*,2.9,12.5,0.1,-0.7,-5.1,112.4,109.3
COC(=O)c1cccc(NC2CC(=O)N(c3ccc(OC)c(OC)c3)C2=O)c1 (configuration not stated),62.0*,5.7,110.0,-0.1,-1.2,-10.4,97.1,93.0
Cc1ccc(-c2nc3ccccc3c(=O)n2O)cc1,58.5*,9.3,-18.8,-0.2,2.6,0.1,92.5,110.6
CC1CCCCN1S(=O)(=O)c1cccc(S(=O)(=O)N2CCOCC2)c1 (configuration not stated),105.9,-3.6,-9.4,0.1,0.4,0.3,x,x
COc1ccccc1OCCNc1nc2c(c(=O)n(C)c(=O)n2C)n1C,105.3,35.9,32.4,0.1,0.0,-0.1,x,x
FC(F)(F)c1nc2cc3nc4ccccc4[nH]c3cc2n1,56.2*,-10.5,-2.3,0.4,11.0,-4.5,54.6*,94.3
Cc1cc(N)ccc1NC(=O)CN1CCCC1,64.1*,4.7,110.9,-0.1,-0.6,-7.1,90.6,92.5
CC(=O)Nc1ccc(C(=O)Nc2cccc(S(=O)(=O)N(C)c3ccccc3)c2)cc1,101.4,-0.2,-8.5,0.1,-1.1,0.1,x,x
N#C/C(=N\Nc1c(Cl)cccc1Cl)C(=O)NN,94.2,0.2,-16.6,-0.4,-2.1,-16.8,110.1,118.8
CCc1ccc(NC(=O)CSc2nnc(-c3ccco3)o2)cc1,65.0*,-1.9,9.7,0.7,-1.6,7.1,87.7,91.8
CCN(Cc1ccccc1)S(=O)(=O)c1ccc(C(=O)Nc2nnc(C)o2)cc1,82.2,24.8,136.4,0.4,-2.5,2.3,87.0,99.9
COc1ccc(NC(=O)CN2CCN(c3ccccn3)CC2)cc1Cl,54.6*,-3.7,47.8,0.0,-0.1,0.9,99.3,97.0
CC1CCCCN1S(=O)(=O)c1ccc(C(=O)Nc2nnc(C3CC3)o2)cc1 (configuration not stated),90.8,19.0,4.8,0.0,0.5,-5.7,97.0,101.6
COc1ccc(C)cc1-n1nnnc1SCc1cn2ccsc2n1,62.2*,-4.3,12.4,-0.1,-3.8,-5.6,117.7,109.8
CCCCCc1ccc(OCCCC[n+]2ccc(C)cc2)c(CCCCC)c1,116.6,-34.8,68.0,0.1,39.9,-18.0,84.8,96.0
CSc1ccccc1NC(=O)CN1CCN(c2ccccn2)CC1,97.2,2.4,13.6,0.1,-1.1,-4.1,98.6,101.0
COc1cccc(NC(=O)Nc2ccc3nc(C)c(C)nc3c2)c1,88.1,6.5,3.3,-0.1,0.4,0.1,x,x
COc1cccc([C@@H]2Oc3ccc(OC)cc3C(=O)[C@H]2O)c1,x,7.1,2.1,-0.3,0.2,-8.0,x,x
N#Cc1ccc(NC(=O)CN2CCN(c3ccccn3)CC2)cc1,98.5,-3.7,0.6,-0.1,-0.8,-4.5,97.3,102.2
SMILES,Yeast superoxide,Cardio protect,SUMO Mot1 rescue,aDG glyco act,MPTP block,FAS TE block,Superoxide pick,DHE fluor count
Cc1nc2cc(-c3ccc(F)cc3)[nH]n2c(=O)c1C,94.6,6.5,24.8,1.8,0.4,-0.8,108.3,93.5
CCCc1nc2ccccc2c(=O)n1CCc1ccccc1,105.4,5.1,18.1,0.0,-0.3,5.8,x,x
Cc1ccc(C(=O)N2CCN(c3ccc(Cl)cc3)CC2)cc1,107.2,-9.1,-3.2,0.3,-1.8,1.1,106.1,91.8
O=C(CC1CCCC1)NCCS(=O)(=O)N1CCN(c2ccc(F)cc2)CC1,98.8,-2.2,-14.1,-0.1,0.8,-2.4,x,x
CCCc1cc(=O)n2[nH]c(-c3ccc(Cl)cc3)cc2n1,99.5,-4.1,-6.9,0.1,0.7,2.8,108.3,123.6
CCOC(=O)c1nnc(-c2cccs2)nc1Oc1ccccc1C(=O)OC,116.3,-27.7,167.1,0.0,-1.9,-5.5,x,x
O=C(NCC(c1cccs1)N1CCOCC1)C1CCN(S(=O)(=O)c2c(Cl)cccc2Cl)CC1 (configuration not stated),100.7,-0.3,-17.3,-0.2,-1.6,-1.8,x,x
O=C1NC2(CCCCC2)CO1,103.2,10.4,9.6,0.0,-0.9,-11.8,x,x
O=C(CNc1cccc(S(=O)(=O)N2CCOCC2)c1)Nc1ccccc1F,97.3,-1.9,-3.3,-0.4,-1.2,-1.4,x,x
Cc1cc(C)c(S(=O)(=O)Nc2ccc(O)cc2)c(C)c1,94.0,-6.7,-11.8,-0.2,1.1,-7.8,121.4,120.8
O=c1[nH][nH]c(=O)c(Cl)c1Cl,x,-0.1,x,-0.2,-2.2,-7.3,x,x
CCOC(=O)C/C(C)=N/NC(=O)c1cccs1,62.9*,6.1,29.0,0.1,0.7,-9.4,112.5,99.2
CCOC(=O)NC(=O)/C(C#N)=N/Nc1c(F)cccc1F,93.4,-6.1,-4.7,-0.2,1.3,-1.8,101.0,103.7
O=C(Nc1ccc(Cl)cc1)C1Cc2c(-c3cccc(F)c3)ccnc2O1 (configuration not stated),x,-3.3,x,0.0,3.1,40.6,x,x
CNC(=O)c1cc(Nc2nnc(-c3ccc(C)c(S(N)(=O)=O)c3)c3ccccc23)ccc1OC,58.2*,5.0,0.2,-0.2,-0.7,0.2,115.2,111.3
COc1ccc(C=NNC(=S)NC23CC4CC(CC(C4)C2)C3)cc1OC,x,-15.6,x,3.8,0.7,19.9,x,x
CC1CCCCN1S(=O)(=O)c1ccc(C(=O)Nc2nnc(C3=COCCO3)o2)cc1 (configuration not stated),126.5,30.4,78.7,0.1,-1.1,-4.1,93.9,100.6
CCCc1cc(=O)[nH]c(SCC(=O)N(C)C2CCCCC2)n1,83.5,-0.5,-11.4,-0.2,0.2,-5.3,x,x

# High-throughput results (PubChem BioAssay)
